Source: paper PMC5795388

target: ATP synthase peripheral stalk subunit d, mitochondrial (UniProt Q9DCX2); assay: cross-link between two proteins; cross-linking mass spectrometry
Sequence (Q9DCX2 whole entry): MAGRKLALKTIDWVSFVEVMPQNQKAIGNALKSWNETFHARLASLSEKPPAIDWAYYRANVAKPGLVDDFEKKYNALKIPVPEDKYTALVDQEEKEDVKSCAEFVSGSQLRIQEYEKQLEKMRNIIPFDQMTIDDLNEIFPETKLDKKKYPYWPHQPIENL

Chain of Cytochrome c, somatic, P62897 (P62897 whole entry): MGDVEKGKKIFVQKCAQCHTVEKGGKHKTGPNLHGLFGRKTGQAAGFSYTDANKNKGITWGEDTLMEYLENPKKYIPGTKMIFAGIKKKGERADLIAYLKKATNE
Chain of Trifunctional enzyme subunit alpha, mitochondrial, Q8BMS1 (Q8BMS1 whole entry): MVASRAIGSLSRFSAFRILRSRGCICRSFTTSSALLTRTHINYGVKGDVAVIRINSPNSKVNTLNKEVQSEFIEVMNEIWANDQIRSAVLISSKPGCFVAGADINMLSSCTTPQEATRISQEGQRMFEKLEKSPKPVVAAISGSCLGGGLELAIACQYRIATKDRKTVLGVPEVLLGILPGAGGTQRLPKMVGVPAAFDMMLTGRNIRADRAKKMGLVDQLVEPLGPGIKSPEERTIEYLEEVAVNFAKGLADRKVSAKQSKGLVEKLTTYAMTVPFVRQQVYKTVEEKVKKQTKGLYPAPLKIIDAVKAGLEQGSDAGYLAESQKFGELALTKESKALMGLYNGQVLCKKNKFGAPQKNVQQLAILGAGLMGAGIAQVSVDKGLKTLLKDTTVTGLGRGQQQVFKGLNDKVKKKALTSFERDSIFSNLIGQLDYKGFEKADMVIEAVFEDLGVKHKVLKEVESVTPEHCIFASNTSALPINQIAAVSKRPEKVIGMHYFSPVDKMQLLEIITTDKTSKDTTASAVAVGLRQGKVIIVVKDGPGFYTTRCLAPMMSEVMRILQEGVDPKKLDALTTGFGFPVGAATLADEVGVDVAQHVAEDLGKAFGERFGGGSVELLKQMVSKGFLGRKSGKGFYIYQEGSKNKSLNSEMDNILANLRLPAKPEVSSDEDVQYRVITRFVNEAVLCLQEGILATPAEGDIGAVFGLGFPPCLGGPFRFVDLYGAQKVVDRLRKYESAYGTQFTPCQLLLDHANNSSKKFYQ
Chain of Succinate dehydrogenase [ubiquinone] flavoprotein subunit, mitochondrial, Q8K2B3 (Q8K2B3 whole entry): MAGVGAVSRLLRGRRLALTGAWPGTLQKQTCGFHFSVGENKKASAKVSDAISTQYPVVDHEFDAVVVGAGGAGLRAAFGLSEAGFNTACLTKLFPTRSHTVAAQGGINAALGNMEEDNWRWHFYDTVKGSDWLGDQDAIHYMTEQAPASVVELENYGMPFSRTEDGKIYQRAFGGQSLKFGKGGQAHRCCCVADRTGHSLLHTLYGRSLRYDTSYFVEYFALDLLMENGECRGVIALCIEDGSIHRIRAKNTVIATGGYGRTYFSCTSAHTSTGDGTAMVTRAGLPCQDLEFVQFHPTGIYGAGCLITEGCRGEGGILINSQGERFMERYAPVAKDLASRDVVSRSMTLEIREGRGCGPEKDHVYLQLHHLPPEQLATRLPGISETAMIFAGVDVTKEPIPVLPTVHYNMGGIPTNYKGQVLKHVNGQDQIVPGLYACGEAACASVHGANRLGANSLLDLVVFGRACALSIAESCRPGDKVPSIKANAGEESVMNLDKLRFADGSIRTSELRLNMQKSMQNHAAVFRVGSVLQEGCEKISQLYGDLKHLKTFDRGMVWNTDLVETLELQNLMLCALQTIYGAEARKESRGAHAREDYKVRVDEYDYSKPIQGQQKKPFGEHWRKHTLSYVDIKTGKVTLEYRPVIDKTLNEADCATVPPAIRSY

Listed as a hit, yes:
ATP synthase F(0) complex subunit 8, P03930
Trifunctional enzyme subunit alpha, mitochondrial, Q8BMS1
Malate dehydrogenase, mitochondrial, P08249

target: Cytochrome b-c1 complex subunit 1, mitochondrial (UniProt Q9CZ13); assay: as above
Sequence (Q9CZ13 whole entry, one chain of several): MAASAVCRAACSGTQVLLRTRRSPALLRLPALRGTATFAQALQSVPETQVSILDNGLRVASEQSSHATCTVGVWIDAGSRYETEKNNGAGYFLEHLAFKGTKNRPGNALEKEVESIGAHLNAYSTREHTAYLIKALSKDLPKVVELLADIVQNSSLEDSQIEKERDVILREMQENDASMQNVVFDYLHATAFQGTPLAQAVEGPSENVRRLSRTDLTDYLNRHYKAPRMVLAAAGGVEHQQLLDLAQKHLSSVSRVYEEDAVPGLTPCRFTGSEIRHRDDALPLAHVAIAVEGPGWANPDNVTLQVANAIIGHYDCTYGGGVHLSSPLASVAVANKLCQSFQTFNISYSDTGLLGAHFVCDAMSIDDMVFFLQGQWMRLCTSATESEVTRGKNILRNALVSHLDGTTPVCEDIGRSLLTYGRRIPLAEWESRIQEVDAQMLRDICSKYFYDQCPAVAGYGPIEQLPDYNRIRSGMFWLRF

Listed as a hit, yes:
Aspartate aminotransferase, mitochondrial, P05202
Succinate dehydrogenase [ubiquinone] flavoprotein subunit, mitochondrial, Q8K2B3
Malate dehydrogenase, mitochondrial, P08249

target: Cytochrome c oxidase subunit 6C (UniProt Q9CPQ1); assay: as above
Sequence (Q9CPQ1 whole entry): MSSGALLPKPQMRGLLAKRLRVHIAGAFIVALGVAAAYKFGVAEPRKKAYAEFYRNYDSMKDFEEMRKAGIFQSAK

Listed as a hit, yes:
Cytochrome c oxidase subunit 4 isoform 1, mitochondrial, P19783
ADP/ATP translocase 1, P48962
Cytochrome c, somatic, P62897

target: NADH dehydrogenase [ubiquinone] 1 beta subcomplex subunit 10 (UniProt Q9DCS9); assay: as above
Sequence (Q9DCS9 whole entry, one chain of several): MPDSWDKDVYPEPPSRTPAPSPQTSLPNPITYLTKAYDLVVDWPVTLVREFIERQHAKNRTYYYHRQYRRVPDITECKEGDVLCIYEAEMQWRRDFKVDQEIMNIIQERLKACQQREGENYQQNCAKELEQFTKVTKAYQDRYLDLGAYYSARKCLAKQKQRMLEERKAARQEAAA

Listed as a hit, yes:
Cytochrome b-c1 complex subunit 6, mitochondrial, P99028
NADH dehydrogenase [ubiquinone] 1 beta subcomplex subunit 8, mitochondrial, Q9D6J5
NADH dehydrogenase [ubiquinone] 1 beta subcomplex subunit 4, Q9CQC7
